KB-3-1 tox = KB-3-1 parental cell cytotoxicity; KB-3-1 viability, CellTiter-Glo ATP luminescence, 72 h; Potency, µM (titrated, usually from 46.1 µM), most hits filed as cytotoxic; 400,000 tested, 1.4% active; AID 1347075; note: % is set by controls: 0 for no effect and ±100 for the full control effect; nearly all actives have a fitted effect of over 60% in size
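Here the drug-naive KB-3-1 line serves as comparator for MDR sub-line selectivity; cells received compound titrations, 72 h at 37 °C, then CellTiter-Glo readout.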
KB-V1 cytotox = KB-V1 MDR subline cytotoxicity | KB-V1 MDR cells viability, CellTiter-Glo, 72 h | Potency, µM (highest dose often 46.1 µM), actives largely listed as cytotoxic | 400,000 tested, 3.4% active; note: % is set by controls: 0 for no effect and ±100 for the full control effect; nearly all actives have a fitted effect of over 60% in size
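KB-V1, DMEM (no phenol red) + 10% FBS; cpd pin-transferred, titration series; 72 h, 37 degrees C; CellTiter-Glo, luminescence. Data normalized, curve-fit.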
ELG1 DNA repair = ELG1-dependent DNA repair inhibition; HEK293T ELG1-luciferase reporter, luminescence, 16 h; DNA damage induced by 5-fluorouridine; Potency, µM (titrated, usually from 46.1 µM), for inactives: top-dose activity change, negative = inhibition, actives largely listed as inhibitors; AID 504467; 330,000 tested, 2.3% active; note: % is set by controls: 0 for no effect and ±100 for the full control effect; nearly all actives have a fitted effect of over 55% in size
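Luminescence from the luciferase reporter, measured 30 min after ONE-Glo reagent at room temperature, was the read-out. Beforehand, 2,000 cells per well were exposed for 16 hr at 37 °C to 5-fluorouridine together with compound or vehicle.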
SW480 rerep = DNA re-replication induction in SW480 cells | Potency, µM (highest dose often 46.1 µM), inactives show top-dose re-replication activation, actives largely listed as activators | 340,000 tested, 1.8% active | SW480 DNA re-replication, Hoechst DNA content imaging, 48 h; note: % of control where 0% means no effect; nearly all actives have a fitted effect of over 55% in size
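250 cells/well; 23 nL cpd via pin tool; 48 hr, 37 C, 5% CO2; Hoechst 40 min; imager read of total nuclear intensity, ex 405/em 500-530 nm.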
MCF10A rerep = inducers of DNA re-replication in MCF 10A breast cells. 350,000 tested, 2.9% active. AID 624296. MCF 10A DNA re-replication, Hoechst nuclear intensity, 48 h. Potency, µM (top dose mostly 46.1 µM), for the others: at the top dose activity, positive = re-replication, actives largely listed as activators; note: % of control where 0% means no effect; nearly all actives have a fitted effect of over 50% in size
The depositor's hits bear a star; i = inactive; u = inconclusive; x = no result shown. The list is not random: actives were taken first. Their share in the collection is about 8.1%. Calls come from the whole dose curve; as a rule, active = well fitted curve in the direction sought with a large enough effect; inconclusive = small, poorly fitted or top-dose-only effect, or another doubt; inactive = no such curve, though single readings can be large; an effect the other way counts as inactive or inconclusive. Potency is the fitted concentration of half-maximal effect.

SMILES	KB-3-1 tox	KB-V1 cytotox	ELG1 DNA repair	SW480 rerep	MCF10A rerep
N#CC1=C2SCC(O)(c3ccccc3)N2C(=O)CC1c1ccccc1 (stereo not given)	1.3µM*	1.84µM*	-6.2%	11.6µM*	5.8µM*
COC(=O)c1ccc(OCC2c3cc(OC)c(OC)cc3CCN2C(=O)Cc2ccccc2)cc1 (stereo not given)	i	i	x	x	x
Cc1ccc(C(=O)NCCc2c[nH]c3ccccc23)s1	i	i	u	-3.6%	u
C=CCn1c(SCC(=O)N2CCC(C)CC2)nc2c([nH]c3ccccc32)c1=O	i	i	x	x	x
Cc1cc(OCc2nc(N)nc(N)c2-c2ccc(Cl)c(Cl)c2)ccc1[N+](=O)[O-]	2.06µM*	1.03µM*	x	u	u
Cc1ccc(C2CC(=O)C=C(NCc3ccccc3)C2)cc1 (stereo not given)	14.6µM*	20.6µM*	-19.8%	23.1µM*	20.6µM*
CCCC/C(O)=C1\C(=O)CC(C)(C)CC1=NCCCCCC(=O)O	i	i	12.4%	-3.2%	u
CC(=O)N1CCc2cc(S(=O)(=O)NC(CC(C)C)C(=O)NCCc3cccc(C)c3)ccc21 (stereo not given)	i	i	x	x	x
C[C@H]1CN(S(=O)(=O)c2c(F)cccc2F)CCN1S(=O)(=O)c1ccc2c(c1)OCCO2	i	i	-16.7%	2.0%	2.1%
O=C(NC1CCCCC1)C(c1cccnc1)N(C(=O)CCl)c1ccccc1Cl (stereo not given)	10.3µM*	u	u	u	6.5%
Cc1c(C(=O)Nc2ccccc2Cl)sc2ncnc(N(C)C3CCCCC3)c12	i	i	x	x	x
COc1cccc(NC(=O)CSc2nnc(NC(=O)C3CC3)s2)c1	i	i	-4.2%	-1.1%	-15.2%
CCn1cc(C(=O)O)c(=O)c2cc(F)c(N/N=C/c3ccccc3[N+](=O)[O-])cc21	i	13µM*	u	3.9%	-2.6%
CC(=O)c1ccc(N2CCN(C(=O)c3cc(-c4ccncc4)nc4ccc(Cl)cc34)CC2)cc1	i	9.2µM*	u	-3.6%	1.3%
CCOC(=O)N1CCN(C(=O)c2oc3ccc(S(=O)(=O)N(CC)CC)cc3c2C)CC1	i	i	11.6µM*	-0.6%	13.6%
Cc1cc(NC(=O)CN2CCOCC2)n(-c2ccccc2)n1	i	i	3.3%	3.1%	4.8%
COC(=O)C1CCN(S(=O)(=O)CCNC(=O)c2cccc(OC)c2)CC1	i	i	u	-7.7%	2.4%
CCCC(c1nnnn1CC1CCCO1)N1CCN(c2cc(Cl)ccc2C)CC1 (stereo not given)	u	u	-15.5%	19.4%	5.17µM*
CCN(CC)S(=O)(=O)c1ccc2oc(C(=O)N3CCCCCC3)c(C)c2c1	i	u	u	6.8%	23.5%
CCCCCCSc1nnc2c(n1)OC(C)Nc1ccc(Br)cc1-2 (stereo not given)	u	i	x	x	x
CC(=O)O[C@@]12CO[C@@H]1C[C@H](O)[C@@]1(C)C(=O)[C@H](O)C3=C(C)[C@@H](OC(=O)C(O)[C@@H](NC(=O)OC(C)(C)C)c4ccccc4)C[C@@](O)([C@@H](OC(=O)c4ccccc4)[C@H]21)C3(C)C (stereo not given in full)	x	x	x	0.0075µM*	u
O=P(OC1CCCCC1)(OC1CCCCC1)C(O)c1ccccc1 (stereo not given)	i	9.2µM*	-6.5%	-11.3%	1.1%
COc1ccc(C2C=C(c3ccccc3)Nc3nc(NC(=O)/C=C/c4ccc(Cl)cc4)nn32)cc1 (stereo not given)	i	i	x	x	x
O=[N+]([O-])c1ccc(Cl)c(CN2CCCCCC2)c1	i	i	1.2%	-4.6%	u
CSc1nc(Nc2ccc(Cl)cc2)c(C#N)c(=O)[nH]1	5.17µM*	5.17µM*	2.2%	-1.7%	15.1%
NC(=O)NNc1ncc(C(F)(F)F)cc1Cl	i	i	-6.5%	u	-7.2%
Cc1nc2ccccc2c(=O)n1/N=C/c1c(O)ccc2ccccc12	i	i	u	2.91µM*	12.8%
Cc1cc(NC(=O)Nc2ccc(F)c(Cl)c2)no1	i	i	-27.0%	-1.4%	11.5%
CCOC(=O)c1c(C)oc2nc(C)nc(N3CCN(c4cccc(C(F)(F)F)c4)CC3)c12	u	16.4µM*	x	x	x
O=C(OCc1c(-c2ccccc2)ncc2ccccc12)N1CCOCC1	i	i	u	-4.6%	13.3%

Bioassay records (PubChem BioAssay)
